This assay concerns the target T1, Methionyl-tRNA synthetase, putative (Leishmania donovani (strain BPK282A1)) (UniProt E9BF75).
T1 sequence (whole entry): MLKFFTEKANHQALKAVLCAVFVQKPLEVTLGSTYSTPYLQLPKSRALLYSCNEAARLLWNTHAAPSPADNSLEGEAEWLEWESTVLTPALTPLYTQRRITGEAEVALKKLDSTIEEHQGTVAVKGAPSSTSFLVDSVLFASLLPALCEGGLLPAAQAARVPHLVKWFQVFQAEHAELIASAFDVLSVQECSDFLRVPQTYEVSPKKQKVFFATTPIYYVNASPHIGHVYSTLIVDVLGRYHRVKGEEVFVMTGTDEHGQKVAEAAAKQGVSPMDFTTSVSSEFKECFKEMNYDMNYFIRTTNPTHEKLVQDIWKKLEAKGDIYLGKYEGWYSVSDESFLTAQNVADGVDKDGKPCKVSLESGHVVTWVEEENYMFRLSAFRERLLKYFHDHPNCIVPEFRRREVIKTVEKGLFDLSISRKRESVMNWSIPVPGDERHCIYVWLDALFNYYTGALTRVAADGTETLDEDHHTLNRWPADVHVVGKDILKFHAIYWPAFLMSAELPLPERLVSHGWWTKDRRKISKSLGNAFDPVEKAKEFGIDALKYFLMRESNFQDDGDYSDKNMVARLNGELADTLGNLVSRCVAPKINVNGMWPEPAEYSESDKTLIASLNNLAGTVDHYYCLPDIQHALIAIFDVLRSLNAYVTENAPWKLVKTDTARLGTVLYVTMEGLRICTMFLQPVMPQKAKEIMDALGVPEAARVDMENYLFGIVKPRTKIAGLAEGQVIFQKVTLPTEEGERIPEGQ
As to the kind of experiment: Leishmania donovani Methionine tRNA synthetase (LdMetRS):v7. Dose response assay. The format is functional. Also on record: conc 80 nM, time 150 minutes.

The values that follow come from ChEMBL document CHEMBL3988442, “University of Dundee, Small-Polar-MMV Screening Library” (2021).

`CC(C)C[C@H](N)COc1ccc(-c2ccccc2)c(F)c1`: the PXC50 was less than 4 (MAX_EFFECT 23.6673774) and less than 4 (MAX_EFFECT 25.46583851).

In the case of `CCOC(=O)N1CCN(c2nc(C)nc3sc4c(c23)CCCC4)CC1`, the PXC50 is less than 4 (MAX_EFFECT 14.58333333) and less than 4 (MAX_EFFECT 16.22807018).

For `Cc1nc(N2C[C@@H](CN3CCCN(C)CC3)[C@@H](CO)C2)c2ccsc2n1`, the PXC50 reads like this: (MAX_EFFECT 12.53263708) less than 4; (MAX_EFFECT 15.40469974) less than 4.

Turning to `Cc1sc2nc(C(F)(F)F)nc(N3CCN(C)CC3)c2c1C`, the PXC50 runs as follows: (MAX_EFFECT 6.788511749) less than 4; (MAX_EFFECT 7.049608355) less than 4.

Take `COC(=O)c1sc2nc(C)nc(NCc3cccnc3)c2c1C`: the PXC50 was less than 4 (MAX_EFFECT 10.38251366) and less than 4 (MAX_EFFECT 11.22994652).

With `CCNc1nc(CN2CCCCC2)nc2scc(-c3ccccc3)c12`, the PXC50 is, setting by setting: (MAX_EFFECT 17.42424242) less than 4; (MAX_EFFECT 18.36734694) less than 4.

With `O=C(NCC1CCCCC1)c1cc(=O)c2ccc(F)c(O)c2o1`, the PXC50 was less than 4 (MAX_EFFECT 5.182341651) and less than 4 (MAX_EFFECT -0.4784689).

Take `Cc1nc(NCCCS(N)(=O)=O)c2c3c(sc2n1)CCC3`: the PXC50 runs as follows: (MAX_EFFECT 5.319148936) less than 4; (MAX_EFFECT 8.29015544) less than 4.

In the case of `CCc1nc(NCc2ccccn2)c2cc(C)sc2n1`, the PXC50 by setting is: (MAX_EFFECT 5.651105651) less than 4; (MAX_EFFECT 6.030150754) less than 4.

`CC(=O)N1CCC(NC(=O)c2ccc3ccc(N4CCN(S(C)(=O)=O)CC4)n3c2)CC1`: the PXC50 is, setting by setting: (BOTTOM 2.919824671, HILLSLOPE 1.594432626, MAX_EFFECT 67.35849057, TOP 70.74594509) 4.9; (BOTTOM 3.112441615, HILLSLOPE 1.895765793, MAX_EFFECT 63.92694064, TOP 65.42596591) 4.95.

Regarding `CS(=O)(=O)N1CCN(c2ccc3ccc(C(=O)NCCS(=O)(=O)N4CCOCC4)cn23)CC1`, the PXC50 is 5 (BOTTOM 0.75923045, HILLSLOPE 2.636958023, MAX_EFFECT 55.02392344, TOP 52.30756256) and 4.85 (BOTTOM 6.938223691, HILLSLOPE 3.502169957, MAX_EFFECT 60.32906764, TOP 60.07357055).

As to `Cc1nc(N2CCNC(=O)CC2)c2c(CC(C)C)csc2n1`, the PXC50 is, setting by setting: (MAX_EFFECT 6.557377049) less than 4; (MAX_EFFECT 9.625668449) less than 4.

As for `CCc1nc(N2CCCC(C(=O)O)C2)c2c3c(sc2n1)CCC3` (stereo not given), the PXC50 is less than 4 (MAX_EFFECT 18.93939394) and less than 4 (MAX_EFFECT 20.91836735).

Turning to `CCc1cc2c(NCCCN(C)C)nc(C)nc2s1`, the PXC50 reads like this: (MAX_EFFECT 11.55778894) less than 4; (MAX_EFFECT 12.03931204) less than 4.

Turning to `CCCNc1nc(-c2ccc(C)cc2)cc(C(F)(F)F)n1`, the PXC50 is less than 4 (MAX_EFFECT 6.21761658) and less than 4 (MAX_EFFECT 10.10638298).

For the compound `Cc1nc(N2CCCC(O)C2)c2c3c(sc2n1)CCCC3` (stereo not given), the PXC50 is less than 4 (MAX_EFFECT 9.649122807) and less than 4 (MAX_EFFECT 16.66666667).

For `CNC(=O)CNc1nc(C)nc2sc3c(c12)CCC3`, the PXC50 by setting is: (MAX_EFFECT 7.888040712) less than 4; (MAX_EFFECT 9.319899244) less than 4.

As for `Cc1ccc(-c2cc(C(F)(F)F)nc(NCCCN(C)C)n2)cc1`, the PXC50 is, setting by setting: (MAX_EFFECT 7.446808511) less than 4; (MAX_EFFECT 8.808290155) less than 4.

As to `CNc1ccc2ncc(-c3ccc4onc(N)c4c3)n2n1`, the PXC50 (MAX_EFFECT 16.28498728) was less than 4 and the PXC50 (MAX_EFFECT 18.85964912) is less than 4.

For the compound `OCCN1CCC(F)(F)C2(CCN(c3cnccn3)C2)C1` (stereo not given), the PXC50 was less than 4 (MAX_EFFECT 3.174603175) and less than 4 (MAX_EFFECT 14.57943925).

As for `OB1OCc2cc(C(F)(F)F)ncc21`, the PXC50 was less than 4 (MAX_EFFECT 8.490566038) and less than 4 (MAX_EFFECT 11.87214612).

`Cc1nc(N2CCN(c3ncccn3)CC2)c2c3c(sc2n1)CCC3`: the PXC50 is, setting by setting: (MAX_EFFECT 14.75409836) less than 4; (MAX_EFFECT 18.71657754) less than 4.

As for `CCc1cc2c(NC(CC(C)C)C(=O)O)nc(C)nc2s1` (stereo not given), the PXC50 is less than 4 (MAX_EFFECT 8.0) and less than 4 (MAX_EFFECT 13.22751323).

In turn, `Clc1ccccc1CN1CCc2nc(Nc3ccccc3)ncc2C1` showed a PXC50 (MAX_EFFECT 23.92344498) of less than 4 and a PXC50 (MAX_EFFECT 25.2285192) of less than 4.

For the compound `O=c1nc(NCCCNCc2cc(Br)cc(Br)c2)[nH]c2ccsc12`, the PXC50 runs as follows: (BOTTOM 2.299047881, HILLSLOPE 2.649797199, MAX_EFFECT 103.7296037, TOP 100.0081261) 6.16; (BOTTOM 10.20336465, HILLSLOPE 2.013529983, MAX_EFFECT 101.8604651, TOP 99.90152213) 6.19.

In the case of `CCN(CC)C(=O)CN(C)c1nc(C)nc2sc(-c3ccccc3)cc12`, the PXC50 reads like this: (MAX_EFFECT 23.46666667) less than 4; (MAX_EFFECT 30.15873016) less than 4.

Regarding `CCc1nc(N2CCN(CC)CC2)c2cc(CC)sc2n1`, the PXC50 was less than 4 (MAX_EFFECT 7.407407407) and less than 4 (MAX_EFFECT 9.066666667).

In the case of `Cc1nc(NC2CCCC2)c2c3c(sc2n1)CCCC3`, the PXC50 is less than 4 (MAX_EFFECT 28.64583333) and less than 4 (MAX_EFFECT 30.70175439).

Consider `CS(=O)(=O)N1CCN(c2ccc3ccc(C(=O)NCC(=O)N4CCOCC4)cn23)CC1`, for which the PXC50 reads like this: (BOTTOM 0.290613171, HILLSLOPE 1.637678219, MAX_EFFECT 51.19617225, TOP 53.26483222) 4.83; (BOTTOM 5.655540606, HILLSLOPE 2.540340494, MAX_EFFECT 56.3071298, TOP 55.42961413) 4.8.

`Nc1noc2ccc(-c3cnc4ccc(NCc5ccncc5)nn34)cc12`: the PXC50 is, setting by setting: (MAX_EFFECT 14.75826972) less than 4; (MAX_EFFECT 25.87719298) less than 4.
